Assay outcomes (PubChem BioAssay)
Not all results are given here.
aSyn 5UTR act: Activators via SNCA 5'UTR binding, MLPCN; alpha-synuclein 5'UTR reporter, activators screen; activity score, % (tested at 7.5 µM), hits read low; 300,000 tested, 7.1% active; AID 1814; in the data active = activity score below about -60%
Hits are given with their value; n = inactive.

SMILES	aSyn 5UTR act
CC(Nc1ccc2c(c1)OCCO2)C(=O)N1CCc2ccccc21 (centres undefined)	-64.6
COCCNC(=S)N/N=C(\C)c1cc2ccccc2o1	-117
O=C(Nc1ccccc1)c1nnsc1S(=O)c1ccc(Cl)cc1 (centres undefined)	-103.5
Cc1ccc(C(=O)OCC(=O)N2CCc3ccccc32)cc1	-70
O=C(/C=C/Nc1ccccc1C(=O)O)c1cccs1	-72
O=C(Nc1ccc2nc(-c3ccccc3)[nH]c2c1)c1ccco1	-205.3
Oc1[nH]c2ccccc2c1/C=N/c1nccs1	-144.6
Clc1ccc(OCc2cn3cccnc3n2)c2ncccc12	-64
Cc1cccc2c1cnn2C(=O)Nc1ccc(Br)cc1F	-156.3
CC(C)(C)c1ccc(OCC(=O)N/N=C/c2cc(Br)ccc2OC(=O)c2ccco2)cc1	n
CC(C)C(=O)N1CCN(c2nc3ccc(Cl)cc3s2)CC1	-140
COc1ccc(-c2nc3cc(NC(=O)Cc4ccc(OC)c(OC)c4)ccc3o2)cc1	-69.3
Cc1cc(C(=O)N/N=C/c2ccc3c(c2)OCO3)c(C)o1	-105
O=C(Nc1ccccc1Cl)C1Cc2ccccc2O/C1=N\O (centres undefined)	-88.4
Cc1cc(N2CCOCC2)ccc1/C=C1/SC(=O)NC1=O	-67
COc1cc2cc(C#N)c(SCC(=O)N3CCOCC3)nc2cc1OC	-74.4
C/C(=N/NC(=O)c1ccco1)c1cccc(NC(=O)c2ccc(C)s2)c1	-143.2
C/C(=N\NC(=S)Nc1cccc(C)c1)c1ccccc1	-99.6
Cn1cc(/C=N\NC(=O)c2cccs2)c2ccccc21	-280.2
CC(=O)Nc1cccc(NC(=O)c2ccc3[nH]c(C)c(C)c3c2)c1	-107
CCCCOc1ccc(-c2ncc([N+](=O)[O-])cn2)cc1	-133
COc1ccc(-c2nn(-c3ccccc3)cc2/C=N/N2C(=O)CSC2=S)cc1	-83.2
COC(=O)c1c(-c2ccc(Br)cc2)noc1N	-65
CCC(=O)N1CCN(c2ccc(NC(=O)c3ccc([N+](=O)[O-])o3)cc2)CC1	n
O=C(c1cc2ccccc2oc1=O)N(c1ccccc1)C1C=CS(=O)(=O)C1 (centres undefined)	-102.4
SMILES	aSyn 5UTR act
CC(NC(=O)c1cc(COc2ccccc2)on1)c1nccs1 (centres undefined)	-169
COc1cccc(OC)c1C(=O)Nc1ccc2c(c1)Cc1ccccc1-2	-105.5
Nc1nonc1-n1nnc(C(=O)N/N=C/c2ccc(OCc3ccccc3)cc2)c1COc1ccc(F)cc1	-96
O=C(Nc1ccc2oc(=O)ccc2c1)c1ccc2ccccc2c1	-67
Cc1ccc2nc(-c3cc(N)cc(N)c3)oc2c1	n
C=CCSc1n[nH]c(-c2ccc(OC)cc2)n1	-165
Cc1cc(CN2CCCC(C(=O)Nc3ccc(-c4nc5ccccc5[nH]4)cc3)C2)n[nH]1 (centres undefined)	-121
Cc1cnc(C(=O)Nc2ccc(N3CCCCC3)cc2)cn1	-135
COc1ccc(-c2cc(-c3ccc(OC)c(OC)c3)n[nH]2)c(O)c1	-163.0
COc1ccc(OC)c(CNc2ccc3c(c2)CCC3)c1	-117.6
COc1ccc2nc(NNC(=O)c3cc(=O)c4ccccc4o3)sc2c1	-88
Cc1snc(SCC(=O)c2ccc(Cl)cc2)c1C#N	-140
O=C(NNC(=S)Nc1cccc(Cl)c1)c1ccccc1OC(F)F	-82.9
O=[N+]([O-])c1ccc(O)c(/C=N/Nc2ccccn2)c1	n
Nc1cc(N)nc(SCCOc2ccccc2)n1	-69.4
O=C(CC1CCCC1)Nc1nc2ccccc2[nH]1	-123
C=CCNC(=S)Nc1ccc(N(C)C)cc1	-70
Cc1nc2cc(-c3ccccc3)ccc2o1	-67.4
COc1ccc(C(=O)/C=C(\C)Nc2ccc3c(c2)OCO3)cc1	-170
CCc1ccc2[nH]c(=O)c(CN(Cc3nnnn3C3CCCC3)C3CCCCC3)cc2c1	-70
O=c1cc(-c2ccc(O)cc2)oc2ccc(O)cc12	-151
CNS(=O)(=O)c1ccc(NC(=O)c2cc(-c3ccncc3)nc3ccc(Cl)cc23)cc1	-98
CC(=O)c1ccc(OCc2cc(C(=O)NCCn3nc(C)cc3C)no2)cc1	-68
O=C(COC(=O)c1ccccc1-n1cnnn1)c1ccc(Br)cc1	-95
CCOC(=O)c1[nH]c(C)c(C(=O)c2cc(F)ccc2F)c1C	n
SMILES	aSyn 5UTR act
CN1C(=O)S/C(=C\c2ccc(-n3cncn3)cc2)C1=O	-93.2
C/C(=N\N=C\c1ccccc1)c1nnn(-c2nonc2N)c1C	-82
O=C(Nc1nc2c(s1)COc1ccccc1-2)c1cccs1	-104.3
CCOc1ccccc1CNS(=O)(=O)c1ccc(-c2cnc(C3CC3)o2)cc1	n
O=C1c2ccsc2SCCN1Cc1ccccc1	-65
CN1C(=O)NC(c2ccc(O)cc2)C(C(=O)c2cccs2)C1(O)C(F)(F)F (centres undefined)	-100
Cc1ccc(C(=O)c2c3ccccc3[n+]([O-])n2[C@@H](C)C(N)=O)cc1	-86.6
COc1ccccc1NC(=O)c1ccc(-c2ccccc2[N+](=O)[O-])o1	-124.8
CCn1c2ccccc2c2cc(NC(=O)CSc3nnc(-c4ccccc4)o3)ccc21	-155.4
c1ccc(Cn2c(Sc3nnnn3-c3ccccc3)nnc2-c2ccccc2)cc1	-73.9
COc1cccc(N2CCN(C3C4CC5CC(C4)CC3C5)CC2)c1 (centres undefined)	-95.3
COc1ccccc1OCC(=O)Nc1ccc2c(c1)OCO2	-96.4
